One sequence from publication PMC7862700, “An all-to-all approach to the identification of sequence-specific readers for epigenetic DNA modifications on cytosine” can be followed below.

What all share (experiment): DAPPL (digital affinity profiling via proximity ligation, sequencing); 10 mM Tris-HCl pH 7.5, 50 mM NaCl, 1 mM DTT, 4% glycerol, room temperature, 30 min; GST-TFs on glutathione beads, 16-mer random dsDNA library, 0.1% formaldehyde crosslink after washing; high values mean tight binding
The target of one assay is T1, FLI1 (Homo sapiens, UniProt Q01543 1-452).
T1 sequence: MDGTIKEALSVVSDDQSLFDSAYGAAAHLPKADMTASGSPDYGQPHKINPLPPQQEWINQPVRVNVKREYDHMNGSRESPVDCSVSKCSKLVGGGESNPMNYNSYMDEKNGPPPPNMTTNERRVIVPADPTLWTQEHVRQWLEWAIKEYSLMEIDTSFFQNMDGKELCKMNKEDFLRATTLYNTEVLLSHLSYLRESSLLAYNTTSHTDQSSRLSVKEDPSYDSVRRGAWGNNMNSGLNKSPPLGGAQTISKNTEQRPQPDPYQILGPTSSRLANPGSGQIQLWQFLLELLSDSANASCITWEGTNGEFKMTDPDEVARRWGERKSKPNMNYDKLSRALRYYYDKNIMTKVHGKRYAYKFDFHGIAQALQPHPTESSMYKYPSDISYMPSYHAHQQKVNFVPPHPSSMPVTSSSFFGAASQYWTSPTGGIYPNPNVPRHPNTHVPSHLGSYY
The following applies: protein: recombinant; tags: N-terminal GST; dsDNA, one strand shown. The method, boiled down: (§1)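 Binding signal is defined as a hexamer's read frequency for one factor over its frequency for the tag-only sample. To obtain reads, GST-fused human transcription factors were expressed in yeast, captured on glutathione beads, barcoded with DNA and pooled with that sample. Pools met 200 nmole of a 16-mer random double-stranded DNA library in Tris/NaCl/DTT/glycerol buffer for 30 min at room temperature before washing, 0.1% formaldehyde crosslinking, proximity ligation (BsaI/T4 ligase, 1 h, 37 °C), PCR and Illumina NextSeq500 sequencing.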

The target in a further assay is T2, ELK1 (Homo sapiens, UniProt P19419 1-428).
T2 sequence: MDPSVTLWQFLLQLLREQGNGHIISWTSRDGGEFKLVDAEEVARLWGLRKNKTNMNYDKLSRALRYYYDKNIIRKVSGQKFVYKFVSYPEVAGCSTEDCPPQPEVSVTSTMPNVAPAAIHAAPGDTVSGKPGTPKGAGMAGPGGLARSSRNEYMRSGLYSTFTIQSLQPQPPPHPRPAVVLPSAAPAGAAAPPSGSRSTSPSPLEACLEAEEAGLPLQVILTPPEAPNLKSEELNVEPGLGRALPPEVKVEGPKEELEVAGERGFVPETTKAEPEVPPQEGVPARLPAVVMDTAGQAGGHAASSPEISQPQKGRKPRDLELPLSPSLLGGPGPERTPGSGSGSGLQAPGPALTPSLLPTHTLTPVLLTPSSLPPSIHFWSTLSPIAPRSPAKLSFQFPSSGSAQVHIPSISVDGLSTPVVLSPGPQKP
The following applies: protein: recombinant; tags: N-terminal GST; dsDNA, one strand shown. A digest of the protocol:
as §1

A further assay has as its target T3, GABPA (Homo sapiens, UniProt Q06546 1-454).
T3 sequence: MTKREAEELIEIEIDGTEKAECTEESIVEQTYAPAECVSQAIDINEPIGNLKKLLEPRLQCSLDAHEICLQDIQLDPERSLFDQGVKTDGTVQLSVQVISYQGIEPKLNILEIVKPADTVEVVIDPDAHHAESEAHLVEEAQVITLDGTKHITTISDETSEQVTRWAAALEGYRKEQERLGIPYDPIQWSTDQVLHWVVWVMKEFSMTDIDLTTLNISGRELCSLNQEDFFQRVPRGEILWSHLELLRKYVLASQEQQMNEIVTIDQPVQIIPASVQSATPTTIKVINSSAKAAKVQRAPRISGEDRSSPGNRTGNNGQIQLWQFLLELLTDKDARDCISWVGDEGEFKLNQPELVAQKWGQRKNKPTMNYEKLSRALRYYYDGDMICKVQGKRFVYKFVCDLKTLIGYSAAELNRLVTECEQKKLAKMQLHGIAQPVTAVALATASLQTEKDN
The note with it: protein: recombinant; tags: N-terminal GST; dsDNA, one strand shown. A digest of the protocol: as §1

A further assay has as its target T4, ERG (Homo sapiens, UniProt P11308 1-479).
T4 sequence: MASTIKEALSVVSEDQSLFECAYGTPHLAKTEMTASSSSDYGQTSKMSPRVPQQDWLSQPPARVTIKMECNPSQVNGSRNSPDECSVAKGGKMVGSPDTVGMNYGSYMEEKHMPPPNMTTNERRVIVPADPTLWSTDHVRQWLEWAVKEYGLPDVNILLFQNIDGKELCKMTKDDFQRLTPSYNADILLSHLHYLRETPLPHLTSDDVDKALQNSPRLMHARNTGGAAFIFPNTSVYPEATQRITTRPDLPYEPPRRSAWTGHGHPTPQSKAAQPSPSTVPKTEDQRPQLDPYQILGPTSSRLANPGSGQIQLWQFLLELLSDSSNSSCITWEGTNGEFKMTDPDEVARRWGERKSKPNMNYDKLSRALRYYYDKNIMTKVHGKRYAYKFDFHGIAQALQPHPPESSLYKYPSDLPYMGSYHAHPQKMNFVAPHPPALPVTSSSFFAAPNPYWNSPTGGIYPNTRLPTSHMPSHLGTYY
The note with it: protein: recombinant; tags: N-terminal GST; dsDNA, one strand shown. A digest of the protocol:
as §1

Another assay deals with ELF1 (Homo sapiens, UniProt P32519 1-619). The following applies: protein: recombinant; tags: N-terminal GST; dsDNA, one strand shown. A digest of the protocol: as §1
Chain of ELF1 (P32519 whole entry): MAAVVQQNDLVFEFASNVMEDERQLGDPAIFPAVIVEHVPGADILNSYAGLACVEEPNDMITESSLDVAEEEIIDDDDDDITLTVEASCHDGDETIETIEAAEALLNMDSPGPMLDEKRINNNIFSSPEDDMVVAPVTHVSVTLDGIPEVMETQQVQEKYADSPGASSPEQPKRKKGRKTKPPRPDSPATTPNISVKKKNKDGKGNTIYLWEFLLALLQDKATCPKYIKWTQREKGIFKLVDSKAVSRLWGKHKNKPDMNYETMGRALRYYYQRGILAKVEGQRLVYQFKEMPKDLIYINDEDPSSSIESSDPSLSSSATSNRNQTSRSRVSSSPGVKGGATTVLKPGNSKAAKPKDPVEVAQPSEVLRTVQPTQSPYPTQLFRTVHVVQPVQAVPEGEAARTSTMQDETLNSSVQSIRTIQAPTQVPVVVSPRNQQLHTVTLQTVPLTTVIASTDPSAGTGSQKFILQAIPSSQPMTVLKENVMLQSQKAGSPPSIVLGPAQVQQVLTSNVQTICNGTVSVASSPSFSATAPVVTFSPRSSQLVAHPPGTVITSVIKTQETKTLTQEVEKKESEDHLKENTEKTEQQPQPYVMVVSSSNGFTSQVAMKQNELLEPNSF
In another assay the target is T5, EHF (Homo sapiens, UniProt Q9NZC4 1-300).
T5 sequence: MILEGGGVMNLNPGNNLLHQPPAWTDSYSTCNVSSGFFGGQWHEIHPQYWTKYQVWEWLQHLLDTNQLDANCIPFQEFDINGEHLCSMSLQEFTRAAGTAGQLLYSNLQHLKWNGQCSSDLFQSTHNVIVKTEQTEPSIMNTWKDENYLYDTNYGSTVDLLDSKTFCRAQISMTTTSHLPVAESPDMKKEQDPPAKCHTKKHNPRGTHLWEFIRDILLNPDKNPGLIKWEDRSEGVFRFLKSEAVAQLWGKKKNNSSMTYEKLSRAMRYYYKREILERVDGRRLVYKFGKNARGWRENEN
The note with it: protein: recombinant; tags: N-terminal GST; dsDNA, one strand shown. The method, boiled down:
as §1

The target of a further assay is SPI1 (Homo sapiens, UniProt P17947 1-270). The following applies: protein: recombinant; tags: N-terminal GST; dsDNA, one strand shown. A digest of the protocol:
as §1

The target in another assay is SPIB (Homo sapiens, UniProt Q01892 1-262). The note with it: protein: recombinant; tags: N-terminal GST; dsDNA, one strand shown. The method, boiled down:
as §1

The target in a further assay is T6, ELK3 (Homo sapiens, UniProt P41970 1-407).
T6 sequence: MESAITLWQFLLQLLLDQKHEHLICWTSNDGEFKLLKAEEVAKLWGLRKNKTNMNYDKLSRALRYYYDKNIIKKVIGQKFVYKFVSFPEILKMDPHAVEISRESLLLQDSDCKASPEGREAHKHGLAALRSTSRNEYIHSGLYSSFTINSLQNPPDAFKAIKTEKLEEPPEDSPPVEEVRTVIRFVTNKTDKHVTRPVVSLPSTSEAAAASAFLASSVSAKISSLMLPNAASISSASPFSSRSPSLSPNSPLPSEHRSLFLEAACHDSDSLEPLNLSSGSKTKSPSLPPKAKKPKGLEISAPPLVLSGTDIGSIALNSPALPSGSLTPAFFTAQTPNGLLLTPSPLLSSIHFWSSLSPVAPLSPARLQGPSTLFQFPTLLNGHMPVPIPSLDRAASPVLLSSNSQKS
The note with it: protein: recombinant; tags: N-terminal GST; dsDNA, one strand shown. The method, boiled down: as §1

Another assay deals with T7, FEV (Homo sapiens, UniProt Q99581 1-238).
T7 sequence: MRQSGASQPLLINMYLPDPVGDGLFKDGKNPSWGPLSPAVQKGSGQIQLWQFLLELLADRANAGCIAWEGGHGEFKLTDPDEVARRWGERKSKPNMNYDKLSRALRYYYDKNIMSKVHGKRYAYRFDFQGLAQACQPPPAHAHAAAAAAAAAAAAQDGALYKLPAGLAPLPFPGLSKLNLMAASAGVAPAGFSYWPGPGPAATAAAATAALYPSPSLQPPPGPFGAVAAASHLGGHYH
The note with it: protein: recombinant; tags: N-terminal GST; dsDNA, one strand shown. The method, boiled down: as §1

Another assay concerns the target ETV5 (Homo sapiens, UniProt P41161 1-510). The following applies: protein: recombinant; tags: N-terminal GST; dsDNA, one strand shown. The method, boiled down:
as §1

In the next assay the target is HSF1 (Homo sapiens, UniProt Q00613 1-529). The following applies: protein: recombinant; tags: N-terminal GST; chain copies: 3; dsDNA, one strand shown. The method, boiled down:
as §1

The target of another assay is ELF4 (Homo sapiens, UniProt Q99607 1-663). The note with it: protein: recombinant; tags: N-terminal GST; dsDNA, one strand shown. The method, boiled down: as §1
Chain of ELF4 (Q99607 whole entry): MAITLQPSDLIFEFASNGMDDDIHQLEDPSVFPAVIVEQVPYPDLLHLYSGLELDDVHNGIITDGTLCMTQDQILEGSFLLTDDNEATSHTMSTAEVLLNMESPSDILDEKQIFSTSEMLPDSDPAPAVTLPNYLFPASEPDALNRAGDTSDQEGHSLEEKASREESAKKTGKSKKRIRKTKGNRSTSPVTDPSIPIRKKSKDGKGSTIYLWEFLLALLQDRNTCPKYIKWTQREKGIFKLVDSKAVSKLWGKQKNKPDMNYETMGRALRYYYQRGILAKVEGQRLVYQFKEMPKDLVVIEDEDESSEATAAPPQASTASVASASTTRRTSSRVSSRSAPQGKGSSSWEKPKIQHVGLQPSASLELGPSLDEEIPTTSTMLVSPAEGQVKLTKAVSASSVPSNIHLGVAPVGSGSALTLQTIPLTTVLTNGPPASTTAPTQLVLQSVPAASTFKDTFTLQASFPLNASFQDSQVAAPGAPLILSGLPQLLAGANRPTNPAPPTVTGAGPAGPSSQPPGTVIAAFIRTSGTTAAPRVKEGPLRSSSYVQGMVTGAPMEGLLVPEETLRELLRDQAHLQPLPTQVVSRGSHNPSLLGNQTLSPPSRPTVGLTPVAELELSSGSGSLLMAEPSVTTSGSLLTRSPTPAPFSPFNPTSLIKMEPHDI
For a further assay, the target named is T8, ELK4 (Homo sapiens, UniProt P28324-2 1-405).
T8 sequence: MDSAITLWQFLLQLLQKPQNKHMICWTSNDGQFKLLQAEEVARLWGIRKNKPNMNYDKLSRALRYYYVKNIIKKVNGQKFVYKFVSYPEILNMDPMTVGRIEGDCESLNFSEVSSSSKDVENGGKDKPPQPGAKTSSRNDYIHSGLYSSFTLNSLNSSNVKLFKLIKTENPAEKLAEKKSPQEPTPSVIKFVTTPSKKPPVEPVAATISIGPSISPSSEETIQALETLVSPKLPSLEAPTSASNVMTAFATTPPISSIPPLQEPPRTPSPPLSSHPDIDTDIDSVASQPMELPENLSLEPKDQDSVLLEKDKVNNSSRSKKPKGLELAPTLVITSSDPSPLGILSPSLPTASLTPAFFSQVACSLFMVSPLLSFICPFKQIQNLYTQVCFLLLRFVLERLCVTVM
The following applies: protein: recombinant; tags: N-terminal GST; dsDNA, one strand shown. A digest of the protocol:
as §1

A further assay deals with T9, ETV2 (Homo sapiens, UniProt O00321 1-342).
T9 sequence: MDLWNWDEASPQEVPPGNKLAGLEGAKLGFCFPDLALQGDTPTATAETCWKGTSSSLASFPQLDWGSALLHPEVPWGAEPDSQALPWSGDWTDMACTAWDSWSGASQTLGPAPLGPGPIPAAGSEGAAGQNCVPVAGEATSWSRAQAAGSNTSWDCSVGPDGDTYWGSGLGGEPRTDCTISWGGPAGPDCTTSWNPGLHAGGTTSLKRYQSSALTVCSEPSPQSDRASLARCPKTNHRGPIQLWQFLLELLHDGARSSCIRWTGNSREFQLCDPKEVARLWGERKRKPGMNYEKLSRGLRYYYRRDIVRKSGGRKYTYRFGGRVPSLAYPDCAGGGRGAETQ
The note with it: protein: recombinant; tags: N-terminal GST; dsDNA, one strand shown. A digest of the protocol: as §1

Another assay has as its target T10, ELF3 (Homo sapiens, UniProt P78545 1-371).
T10 sequence: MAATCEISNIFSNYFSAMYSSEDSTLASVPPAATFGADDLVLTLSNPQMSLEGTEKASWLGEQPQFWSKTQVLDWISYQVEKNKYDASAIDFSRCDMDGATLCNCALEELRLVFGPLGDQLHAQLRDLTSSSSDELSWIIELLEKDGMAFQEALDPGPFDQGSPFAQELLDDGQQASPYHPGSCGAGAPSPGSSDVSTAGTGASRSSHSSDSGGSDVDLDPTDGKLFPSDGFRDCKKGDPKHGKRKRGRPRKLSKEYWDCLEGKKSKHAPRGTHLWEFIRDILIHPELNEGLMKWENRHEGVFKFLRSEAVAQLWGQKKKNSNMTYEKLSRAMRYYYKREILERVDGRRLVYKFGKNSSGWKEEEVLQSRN
The following applies: protein: recombinant; tags: N-terminal GST; dsDNA, one strand shown. A digest of the protocol: as §1

A further assay concerns the target CRX (Homo sapiens, UniProt O43186 1-299). The note with it: protein: recombinant; tags: N-terminal GST; dsDNA, one strand shown. A digest of the protocol: as §1
Another assay deals with ETV1 (Homo sapiens, UniProt P50549 1-477). The note with it: protein: recombinant; tags: N-terminal GST; dsDNA, one strand shown. The method, boiled down: as §1
Chain of ETV1 (P50549 whole entry): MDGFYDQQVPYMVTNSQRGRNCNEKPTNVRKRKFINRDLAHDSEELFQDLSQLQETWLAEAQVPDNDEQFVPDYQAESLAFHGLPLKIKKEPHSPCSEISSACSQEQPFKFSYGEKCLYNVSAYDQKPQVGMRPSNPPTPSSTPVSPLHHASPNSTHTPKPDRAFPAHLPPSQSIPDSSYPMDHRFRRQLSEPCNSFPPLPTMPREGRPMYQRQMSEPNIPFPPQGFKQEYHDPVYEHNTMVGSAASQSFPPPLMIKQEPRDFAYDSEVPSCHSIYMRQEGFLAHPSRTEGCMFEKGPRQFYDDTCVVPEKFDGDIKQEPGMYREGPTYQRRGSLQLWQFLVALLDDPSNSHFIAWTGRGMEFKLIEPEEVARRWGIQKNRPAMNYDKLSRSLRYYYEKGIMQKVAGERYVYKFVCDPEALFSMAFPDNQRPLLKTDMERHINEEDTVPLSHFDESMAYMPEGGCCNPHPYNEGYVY

Chain of ETV5 (P41161 whole entry): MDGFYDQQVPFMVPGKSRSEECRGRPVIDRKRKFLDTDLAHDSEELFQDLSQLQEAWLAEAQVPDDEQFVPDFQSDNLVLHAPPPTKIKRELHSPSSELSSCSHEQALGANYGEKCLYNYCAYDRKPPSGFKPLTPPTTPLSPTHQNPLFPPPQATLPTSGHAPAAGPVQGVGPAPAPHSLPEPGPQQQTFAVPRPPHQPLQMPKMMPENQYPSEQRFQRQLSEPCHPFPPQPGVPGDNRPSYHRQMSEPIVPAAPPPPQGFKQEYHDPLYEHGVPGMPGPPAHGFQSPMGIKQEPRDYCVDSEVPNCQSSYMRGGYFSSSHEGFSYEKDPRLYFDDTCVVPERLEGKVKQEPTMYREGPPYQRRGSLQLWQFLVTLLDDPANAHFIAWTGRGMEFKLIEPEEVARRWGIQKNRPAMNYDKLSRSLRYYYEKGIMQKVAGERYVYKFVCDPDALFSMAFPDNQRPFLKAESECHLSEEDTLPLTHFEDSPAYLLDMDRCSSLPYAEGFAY
Chain of SPIB (Q01892 whole entry): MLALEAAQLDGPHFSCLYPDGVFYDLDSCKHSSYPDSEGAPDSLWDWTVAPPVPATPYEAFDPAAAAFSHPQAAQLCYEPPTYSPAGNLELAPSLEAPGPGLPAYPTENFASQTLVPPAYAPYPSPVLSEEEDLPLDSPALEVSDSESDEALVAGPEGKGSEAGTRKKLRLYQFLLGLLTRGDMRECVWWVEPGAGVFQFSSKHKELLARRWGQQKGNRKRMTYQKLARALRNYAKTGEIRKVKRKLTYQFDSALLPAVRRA
Chain of CRX (O43186 whole entry): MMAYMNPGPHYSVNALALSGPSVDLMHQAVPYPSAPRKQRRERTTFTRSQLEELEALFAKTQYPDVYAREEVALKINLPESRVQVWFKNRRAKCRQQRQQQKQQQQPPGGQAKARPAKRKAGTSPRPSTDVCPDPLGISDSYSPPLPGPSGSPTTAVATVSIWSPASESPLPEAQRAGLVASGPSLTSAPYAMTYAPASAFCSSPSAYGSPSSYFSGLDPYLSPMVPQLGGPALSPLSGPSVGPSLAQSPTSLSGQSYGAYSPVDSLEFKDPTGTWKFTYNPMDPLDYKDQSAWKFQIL
Chain of HSF1 (Q00613 whole entry): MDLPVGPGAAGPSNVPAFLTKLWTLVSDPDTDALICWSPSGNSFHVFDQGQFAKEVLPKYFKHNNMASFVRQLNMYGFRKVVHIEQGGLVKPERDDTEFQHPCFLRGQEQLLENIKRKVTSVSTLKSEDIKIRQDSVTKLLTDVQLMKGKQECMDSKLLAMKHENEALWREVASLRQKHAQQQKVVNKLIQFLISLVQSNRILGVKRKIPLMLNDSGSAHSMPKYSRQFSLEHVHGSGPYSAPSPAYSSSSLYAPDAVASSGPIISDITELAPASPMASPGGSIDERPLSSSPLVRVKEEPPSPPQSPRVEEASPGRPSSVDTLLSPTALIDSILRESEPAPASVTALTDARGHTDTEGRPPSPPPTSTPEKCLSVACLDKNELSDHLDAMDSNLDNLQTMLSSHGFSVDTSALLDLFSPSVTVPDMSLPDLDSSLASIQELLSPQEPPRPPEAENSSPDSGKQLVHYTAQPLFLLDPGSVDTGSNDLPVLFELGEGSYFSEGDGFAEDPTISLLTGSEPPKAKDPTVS

For TCAAAG, the binding signal with FLI1 was 1.08 fold enrichment (6-mer frequency, TF over GST control); in the assay with ELK1, 1.01 fold enrichment (6-mer frequency, TF over GST control); with GABPA, 1.13 fold enrichment (6-mer frequency, TF over GST control); with ERG, 1.09 fold enrichment (6-mer frequency, TF over GST control); with ELF1 it was 1.19 fold enrichment (6-mer frequency, TF over GST control); with EHF it was 1.02 fold enrichment (6-mer frequency, TF over GST control). The binding signal is 1.1 fold enrichment (6-mer frequency, TF over GST control) in the assay with SPI1; 1.11 fold enrichment (6-mer frequency, TF over GST control) with SPIB; 1.15 fold enrichment (6-mer frequency, TF over GST control) with ELK3; 1.1 fold enrichment (6-mer frequency, TF over GST control) with FEV; 1.08 fold enrichment (6-mer frequency, TF over GST control) in the assay with ETV5; 1.17 fold enrichment (6-mer frequency, TF over GST control) with HSF1. The binding signal with ELF4 is 1.14 fold enrichment (6-mer frequency, TF over GST control); with ELK4, 1.21 fold enrichment (6-mer frequency, TF over GST control); with ETV2, 1.03 fold enrichment (6-mer frequency, TF over GST control); with ELF3, 1.16 fold enrichment (6-mer frequency, TF over GST control); with CRX, 1.32 fold enrichment (6-mer frequency, TF over GST control); with ETV1, 1.13 fold enrichment (6-mer frequency, TF over GST control).
